The full data set covers some 7,900 targets. This sample favours those with a hit. About 0.6% of all pairs of compound and target were hits. Values without a mark were called inactive.
What was measured:
Assay in all cases: log2 fold change, soluble protein after heating vs DMSO (PISA); higher = thermal stabilisation; K562 cells, 10 uM, 30 min; active = over 0.2 and 3.5 SD of the protein, either way, in both replicates (recomputed)
[1] = compound: CC1=C(C=C(C=C1)NC(=O)C2=CC(=CC=C2)C(C)(C)C#N)NC3=CC4=C(C=C3)N=CN(C4=O)C
How it was run: (§1)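 K562 cells at 2×10^6 cells/mL were treated for 30 min with 10 μM compound, and aliquots were heated for 3 min over 48°C-58°C before pooling. Extraction used PBS with 0.5% NP-40 at 4°C, and soluble protein was the supernatant after 21,000xg for 90 min, measured by TMTpro 16plex LC-MS/MS with channel sums equalised. Thermal stability values, relative to control samples and from duplicates, are log2 fold changes.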

[2] = compound: CC1=C(C=C(C=C1)NC(=O)C2=CC(=CC=C2)N(C)C)NC(=O)C3=CC=C(C=C3)O
How it was run: as §1

[3] = compound: CC1=CC=C(C=C1)SC2=C3C=C(SC3=CN=C2)C(=O)N
How it was run: as §1

[4] = compound: CC1=NC(=CC=C1)C2=C(N=C(N2)C(C)(C)C)C3=CC4=NC=CN=C4C=C3
How it was run: as §1

Nexturastat A = compound: CCCCN(Cc1ccc(C(=O)NO)cc1)C(=O)Nc1ccccc1 [Nexturastat A]
How it was run: as §1

vemurafenib = compound: CCCS(=O)(=O)Nc1ccc(F)c(C(=O)c2c[nH]c3ncc(-c4ccc(Cl)cc4)cc23)c1F [vemurafenib]
How it was run: as §1

[5] = compound: CCCS(=O)(=O)Nc1ccc(F)c(C(=O)c2c[nH]c3ncc(Cl)cc23)c1F
How it was run: as §1

[6] = compound: CCCc1cc(C)[nH]c(=O)c1CNC(=O)c1cc(-c2ccnc(N3CCN(C)CC3)c2)cc2c1cnn2C(C)C
How it was run: as §1

givinostat = compound: CCN(CC)Cc1ccc2cc(COC(=O)Nc3ccc(C(=O)NO)cc3)ccc2c1 [givinostat]
How it was run: as §1

barasertib = compound: CCN(CCCOc1ccc2c(Nc3cc(CC(=O)Nc4cccc(F)c4)[nH]n3)ncnc2c1)CCOP(=O)(O)O [barasertib]
How it was run: as §1

UniProt Q9UGM6, sequence (Q9UGM6 whole entry, looked up): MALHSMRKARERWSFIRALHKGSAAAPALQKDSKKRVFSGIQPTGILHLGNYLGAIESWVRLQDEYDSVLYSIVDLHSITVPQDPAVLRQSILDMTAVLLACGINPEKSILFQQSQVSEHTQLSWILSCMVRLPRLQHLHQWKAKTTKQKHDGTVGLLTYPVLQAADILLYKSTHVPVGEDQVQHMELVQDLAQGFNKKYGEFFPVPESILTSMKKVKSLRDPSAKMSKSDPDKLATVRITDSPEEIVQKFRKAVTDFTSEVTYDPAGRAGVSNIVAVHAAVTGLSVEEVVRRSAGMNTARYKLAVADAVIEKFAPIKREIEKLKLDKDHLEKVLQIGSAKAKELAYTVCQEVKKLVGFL
UniProt P22314, sequence (P22314 whole entry, looked up): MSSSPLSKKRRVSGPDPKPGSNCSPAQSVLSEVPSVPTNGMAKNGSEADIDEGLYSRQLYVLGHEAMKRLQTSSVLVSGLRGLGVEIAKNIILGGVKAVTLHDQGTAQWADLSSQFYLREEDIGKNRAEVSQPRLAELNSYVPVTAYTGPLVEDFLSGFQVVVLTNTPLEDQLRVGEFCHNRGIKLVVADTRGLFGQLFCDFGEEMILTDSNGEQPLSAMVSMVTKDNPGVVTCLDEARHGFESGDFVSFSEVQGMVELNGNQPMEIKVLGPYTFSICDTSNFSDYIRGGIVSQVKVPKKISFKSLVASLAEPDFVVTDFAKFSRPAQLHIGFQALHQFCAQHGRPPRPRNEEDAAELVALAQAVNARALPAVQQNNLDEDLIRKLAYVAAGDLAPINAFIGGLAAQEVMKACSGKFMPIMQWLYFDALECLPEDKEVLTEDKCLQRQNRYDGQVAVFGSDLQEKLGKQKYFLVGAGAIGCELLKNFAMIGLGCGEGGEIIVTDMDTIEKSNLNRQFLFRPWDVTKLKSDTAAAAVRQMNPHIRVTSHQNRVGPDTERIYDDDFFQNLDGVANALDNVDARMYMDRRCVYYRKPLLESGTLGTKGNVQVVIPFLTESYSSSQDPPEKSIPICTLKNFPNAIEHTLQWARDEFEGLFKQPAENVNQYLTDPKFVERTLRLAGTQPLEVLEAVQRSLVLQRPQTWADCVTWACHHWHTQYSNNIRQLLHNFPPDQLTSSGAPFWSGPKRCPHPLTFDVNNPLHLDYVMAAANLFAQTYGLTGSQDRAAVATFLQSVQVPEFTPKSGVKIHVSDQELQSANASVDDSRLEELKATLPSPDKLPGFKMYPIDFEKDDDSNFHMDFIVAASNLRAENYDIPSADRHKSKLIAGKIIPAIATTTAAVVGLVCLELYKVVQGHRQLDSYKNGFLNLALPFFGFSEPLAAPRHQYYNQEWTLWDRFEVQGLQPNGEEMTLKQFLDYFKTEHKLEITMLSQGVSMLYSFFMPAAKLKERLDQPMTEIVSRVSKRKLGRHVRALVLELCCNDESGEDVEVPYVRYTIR
UniProt Q96JG6, sequence (Q96JG6 whole entry, looked up): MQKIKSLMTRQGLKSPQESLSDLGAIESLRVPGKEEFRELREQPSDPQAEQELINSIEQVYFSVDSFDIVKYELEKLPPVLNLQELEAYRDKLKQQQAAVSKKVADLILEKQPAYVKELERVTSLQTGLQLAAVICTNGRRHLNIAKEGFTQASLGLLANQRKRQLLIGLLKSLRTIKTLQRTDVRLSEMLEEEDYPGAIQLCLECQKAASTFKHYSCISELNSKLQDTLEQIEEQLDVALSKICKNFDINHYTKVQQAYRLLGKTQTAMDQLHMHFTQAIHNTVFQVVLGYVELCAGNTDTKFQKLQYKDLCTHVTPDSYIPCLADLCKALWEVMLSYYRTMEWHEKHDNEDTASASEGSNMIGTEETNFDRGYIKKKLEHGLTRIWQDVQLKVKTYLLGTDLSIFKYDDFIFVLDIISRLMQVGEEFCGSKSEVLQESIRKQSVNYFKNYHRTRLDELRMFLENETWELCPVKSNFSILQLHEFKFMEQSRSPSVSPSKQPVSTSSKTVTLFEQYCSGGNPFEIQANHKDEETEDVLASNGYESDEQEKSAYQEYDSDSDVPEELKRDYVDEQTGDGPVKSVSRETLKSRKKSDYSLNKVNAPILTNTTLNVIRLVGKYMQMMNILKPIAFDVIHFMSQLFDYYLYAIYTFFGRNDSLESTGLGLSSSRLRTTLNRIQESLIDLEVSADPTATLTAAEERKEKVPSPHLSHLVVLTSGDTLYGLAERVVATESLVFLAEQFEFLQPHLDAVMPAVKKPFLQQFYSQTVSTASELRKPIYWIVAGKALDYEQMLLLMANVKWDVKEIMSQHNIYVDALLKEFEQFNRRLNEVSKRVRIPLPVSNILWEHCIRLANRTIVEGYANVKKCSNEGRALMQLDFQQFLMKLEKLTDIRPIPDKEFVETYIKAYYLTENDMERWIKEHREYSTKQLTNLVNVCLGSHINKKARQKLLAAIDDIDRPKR
UniProt P13010, sequence (P13010 whole entry, looked up): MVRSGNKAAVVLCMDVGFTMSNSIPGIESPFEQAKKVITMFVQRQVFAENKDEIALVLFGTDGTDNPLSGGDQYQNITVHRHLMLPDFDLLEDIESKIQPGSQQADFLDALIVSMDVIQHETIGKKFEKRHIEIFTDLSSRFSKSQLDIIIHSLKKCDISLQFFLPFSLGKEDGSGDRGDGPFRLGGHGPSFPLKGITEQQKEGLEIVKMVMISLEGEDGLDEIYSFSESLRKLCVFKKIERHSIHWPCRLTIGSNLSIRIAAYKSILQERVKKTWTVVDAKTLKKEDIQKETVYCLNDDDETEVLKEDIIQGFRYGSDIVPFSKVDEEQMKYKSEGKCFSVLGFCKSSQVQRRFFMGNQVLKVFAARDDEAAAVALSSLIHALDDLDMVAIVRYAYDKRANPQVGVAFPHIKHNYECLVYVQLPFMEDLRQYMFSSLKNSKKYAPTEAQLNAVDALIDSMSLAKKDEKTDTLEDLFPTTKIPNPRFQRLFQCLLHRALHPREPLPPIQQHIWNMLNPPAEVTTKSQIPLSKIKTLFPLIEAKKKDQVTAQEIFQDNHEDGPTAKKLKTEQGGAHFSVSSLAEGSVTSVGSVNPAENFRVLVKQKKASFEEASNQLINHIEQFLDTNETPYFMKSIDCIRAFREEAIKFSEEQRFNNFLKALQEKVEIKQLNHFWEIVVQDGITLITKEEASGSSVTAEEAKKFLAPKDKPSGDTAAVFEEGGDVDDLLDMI
UniProt Q9UHP3, sequence (Q9UHP3 whole entry, looked up): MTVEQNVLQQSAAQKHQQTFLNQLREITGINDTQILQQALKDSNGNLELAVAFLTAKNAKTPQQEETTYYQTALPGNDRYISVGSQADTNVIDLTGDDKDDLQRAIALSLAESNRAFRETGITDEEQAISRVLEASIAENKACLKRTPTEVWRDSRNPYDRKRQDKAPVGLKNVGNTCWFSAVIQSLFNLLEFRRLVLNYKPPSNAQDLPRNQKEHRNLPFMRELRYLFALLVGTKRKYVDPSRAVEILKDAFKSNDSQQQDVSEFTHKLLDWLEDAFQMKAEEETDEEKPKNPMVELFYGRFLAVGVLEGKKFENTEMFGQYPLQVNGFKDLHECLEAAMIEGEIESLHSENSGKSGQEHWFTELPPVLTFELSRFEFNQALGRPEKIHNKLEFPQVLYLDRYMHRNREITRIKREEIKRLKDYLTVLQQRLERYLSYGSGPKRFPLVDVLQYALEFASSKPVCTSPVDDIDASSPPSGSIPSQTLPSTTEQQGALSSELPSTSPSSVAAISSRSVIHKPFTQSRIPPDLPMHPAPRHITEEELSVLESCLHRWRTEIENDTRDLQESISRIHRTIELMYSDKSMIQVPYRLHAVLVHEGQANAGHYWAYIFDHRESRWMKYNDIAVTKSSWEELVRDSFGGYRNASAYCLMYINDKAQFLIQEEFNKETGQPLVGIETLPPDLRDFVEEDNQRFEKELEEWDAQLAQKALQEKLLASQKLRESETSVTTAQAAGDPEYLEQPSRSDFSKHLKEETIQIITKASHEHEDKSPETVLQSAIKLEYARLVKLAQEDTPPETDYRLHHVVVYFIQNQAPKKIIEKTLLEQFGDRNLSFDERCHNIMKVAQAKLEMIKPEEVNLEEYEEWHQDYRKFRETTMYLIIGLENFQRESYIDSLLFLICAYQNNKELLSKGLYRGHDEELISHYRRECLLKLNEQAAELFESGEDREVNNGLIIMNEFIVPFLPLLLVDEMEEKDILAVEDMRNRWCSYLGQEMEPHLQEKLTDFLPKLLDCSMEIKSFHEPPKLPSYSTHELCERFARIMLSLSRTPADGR
UniProt P12956, sequence (P12956 whole entry, looked up): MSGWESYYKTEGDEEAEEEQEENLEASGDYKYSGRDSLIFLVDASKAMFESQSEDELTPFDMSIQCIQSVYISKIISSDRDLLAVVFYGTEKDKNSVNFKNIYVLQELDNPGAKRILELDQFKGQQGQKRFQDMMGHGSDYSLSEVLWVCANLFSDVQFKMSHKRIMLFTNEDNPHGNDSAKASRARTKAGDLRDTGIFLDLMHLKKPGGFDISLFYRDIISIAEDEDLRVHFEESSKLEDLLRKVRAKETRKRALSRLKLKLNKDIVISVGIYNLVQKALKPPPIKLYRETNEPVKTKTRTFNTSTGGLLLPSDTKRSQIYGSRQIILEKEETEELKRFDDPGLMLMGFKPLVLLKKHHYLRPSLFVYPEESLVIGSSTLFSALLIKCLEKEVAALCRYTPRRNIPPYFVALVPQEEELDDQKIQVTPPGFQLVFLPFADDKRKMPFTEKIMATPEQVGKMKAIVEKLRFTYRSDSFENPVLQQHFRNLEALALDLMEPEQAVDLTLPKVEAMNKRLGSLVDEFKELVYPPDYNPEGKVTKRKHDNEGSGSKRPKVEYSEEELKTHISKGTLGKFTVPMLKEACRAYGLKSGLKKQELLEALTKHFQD
UniProt Q9Y3C0, sequence (Q9Y3C0 whole entry, looked up): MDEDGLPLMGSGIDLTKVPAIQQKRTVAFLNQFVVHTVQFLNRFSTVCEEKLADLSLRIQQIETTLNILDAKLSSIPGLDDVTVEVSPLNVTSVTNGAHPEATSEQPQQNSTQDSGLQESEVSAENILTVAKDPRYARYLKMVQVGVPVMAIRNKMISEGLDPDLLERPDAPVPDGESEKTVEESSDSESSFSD

Target	log2 fold change [1]	log2 fold change [2]	log2 fold change [3]	log2 fold change [4]	log2 fold change (Nexturastat A)	log2 fold change (vemurafenib)	log2 fold change [5]	log2 fold change [6]	log2 fold change (givinostat)	log2 fold change (barasertib)
XRCC6 (UniProt P12956)	0.046	-0.051	0.022	0.033	-0.023	0.059	0.138	0.025	0.116	0.086
XRCC5 (UniProt P13010)	0.073	-0.08	0.044	0.143	0.033	0.115	0.189	0.109	0.234	0.143
WDR62 isoform 4 (UniProt O43379)	-0.123	-0.015	-0.055	-0.033	0.029	0.008	0.053	-0.014	0.022	0.032
TMEM161A (UniProt Q9NX61)	-0.045	0.12	0.014	-0.012	-0.059	0.045	0.225	-0.048	0.024	-0.017
UBLCP1 (UniProt Q8WVY7)	-0.011	-0.078	-0.03	0.03	0.025	0.076	0.093	-0.006	0.122	0.057
USP24 (UniProt Q9UPU5)	0.114	-0.026	0	0.012	-0.047	0	0.052	-0.042	0.011	-0.053
TMEM173 (UniProt Q86WV6)	-0.037	-0.01	-0.043	-0.008	-0.212	0.056	-0.043	-0.008	-0.076	0.055
UFM1 (UniProt P61960)	0.031	-0.046	0.06	0.183	-0.04	0.07	0.041	-0.083	0.087	-0.014
UFD1 isoform 1 (UniProt Q92890)	0.02	-0.025	0.037	0.106	0.015	0	0.018	-0.015	0.032	-0.011
TYW1 (UniProt Q9NV66)	0.027	-0.017	0.023	0.074	-0.08	0.025	0.084	0.069	-0.025	0.045
UBAP2L isoform 5 (UniProt Q14157)	-0.014	0.036	0.017	0.013	0.017	-0.008	0.006	-0.03	0.011	0.011
TRAPPC6B (UniProt Q86SZ2)	0.022	-0.01	0.049	0.07	-0.097	0.009	0.02	-0.063	-0.02	0.008
WASHC3 (UniProt Q9Y3C0)	0.011	0.015	0.049	-0.008	-0.051	0.005	-0.006	-0.08	0.004	0.017
WDR11 (UniProt Q9BZH6)	-0.004	0.057	-0.008	-0.016	-0.097	-0.089	-0.084	-0.105	0.035	0.034
WARS2 (UniProt Q9UGM6)	-0.03	0.032	0.018	0.074	-0.128	0.048	0.136	0.042	-0.026	0.012
VPS50 (UniProt Q96JG6)	-0.007	-0.076	0.054	0.054	-0.052	0.077	0.066	0.09	0.014	0.059
USP14 (UniProt P54578)	0.023	-0.018	0.01	0.034	-0.069	0.021	0.093	0.012	-0.006	0.032
TMEM263 (UniProt Q8WUH6)	-0.009	-0.015	0.117	0.059	-0.02	-0.051	0.128	-0.138	-0.015	0.054
TMEM177 (UniProt Q53S58)	0.043	0.045	-0.008	0.048	-0.092	0.05	0.05	-0.038	0.005	-0.019
TNPO1 (UniProt Q92973)	0.041	0	0.037	0	-0.017	0.015	0.064	-0.009	0.015	-0.005
TMEM9 (UniProt Q9P0T7)	-0.024	-0.041	0.057	-0.008	0	0.028	0.091	-0.062	0.039	0.019
TNFAIP8 isoform 4 (UniProt O95379)	-0.019	-0.013	-0.021	0.051	-0.102	0.014	-0.102	-0.052	0.003	0.065
USP25 isoform 3 (UniProt Q9UHP3)	0.004	0.008	-0.009	0.045	-0.029	0.04	0.027	0.024	0.015	0.02
VPS16 (UniProt Q9H269)	0.023	0.011	0.032	-0.013	0.038	0.017	0.109	0	0.075	-0.086
UBA1 (UniProt P22314)	0.039	-0.054	0.048	0.006	-0.066	0.084	0.089	0.058	0.074	0.138
VTA1 (UniProt Q9NP79)	0.011	-0.019	0.044	0.034	-0.041	0.042	0.082	-0.065	-0.005	0.041
UXT isoform 2 (UniProt Q9UBK9)	0.008	0.003	0.039	-0.074	0.904 (active)	-0.023	-0.013	0.041	0.211	0.022
TTI1 (UniProt O43156)	0.147	-0.027	0.086	-0.026	0.02	0.082	0.095	-0.016	0.135	0.068
VPS35L (UniProt Q7Z3J2)	0.024	-0.031	-0.052	-0.022	0.05	0.003	0.049	0.086	0.03	0.07

Reference: the supplement of paper PMC10849652
